# Data taken from PubChem BioAssay AID684 (PCMD, 2007).
# Hit rate of the full screen: of about 62,000 compounds, about 95 (0.2%) were called active. This is one part of a sample in which actives are shown more often than they occur. A number with no mark means an inactive call. Cut-off read from the data, not from the text of the source: active = inhibition above about 20% (passing the limit was not always enough); inactive = the rest. Where a SMILES comes first, the peptide text is derived from it. [ ]: non-standard residue; d: D form. ξ: configuration not given here. ξV = CC(C)C(N)C(=O)O
# Molecular target: Coagulation factor XII (Homo sapiens) (UniProt P00748)
# Sequence (P00748 20-372 limits assumed): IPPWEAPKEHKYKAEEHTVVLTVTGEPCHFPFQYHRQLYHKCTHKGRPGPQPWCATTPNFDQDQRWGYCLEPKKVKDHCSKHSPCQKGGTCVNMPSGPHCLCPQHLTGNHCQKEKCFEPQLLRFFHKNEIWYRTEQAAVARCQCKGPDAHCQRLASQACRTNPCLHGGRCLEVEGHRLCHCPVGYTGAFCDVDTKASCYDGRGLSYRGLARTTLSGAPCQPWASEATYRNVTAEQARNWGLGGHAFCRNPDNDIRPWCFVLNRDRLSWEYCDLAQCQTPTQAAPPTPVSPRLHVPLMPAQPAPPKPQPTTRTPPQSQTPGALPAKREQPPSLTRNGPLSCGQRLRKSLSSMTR
# Sequence (P00748 373-615 limits assumed): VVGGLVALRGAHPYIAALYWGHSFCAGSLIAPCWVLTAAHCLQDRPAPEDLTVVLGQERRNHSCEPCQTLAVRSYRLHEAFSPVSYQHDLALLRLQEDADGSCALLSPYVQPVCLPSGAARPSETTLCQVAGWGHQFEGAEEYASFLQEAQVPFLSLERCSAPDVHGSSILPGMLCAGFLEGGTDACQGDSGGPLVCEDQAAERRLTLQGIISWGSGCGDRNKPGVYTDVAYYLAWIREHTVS
# Assay: blockers of FXIIa protease activity – biochemical, pooled compound mixtures, fluorogenic substrate, primary screen (AID 684);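 note: 0% = enzyme without compound and 100% = no enzyme blank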
# Conditions: purified FXIIa, at 5 µM, active compounds read high
row,Structure (SMILES),inhibition
1,CS(=O)(=O)N(CC(=O)N1CCN(c2cccc(Cl)c2)CC1)c1ccccc1,1.3%
2,COc1ccc(N2CCN(CCNC(=O)c3nnc(Cc4c(F)cccc4Cl)o3)CC2)cc1,10.3%
3,CC1=C(C(N)=O)C(c2ccc3c(c2)OCO3)n2nc(-c3cccc(C)c3)nc2N1 (configuration not stated),6.61%
4,Nn1c(SCC(=O)NC(=O)NC2CCCC2)nnc1-c1ccccc1F,3.32%
5,Clc1cccc(Cl)c1Cn1nnc(-c2cccs2)n1,2.33%
6,CC(c1ccco1)N(C(=O)c1ccc(S(=O)(=O)N2CCCCC2)cc1)c1ccccn1 (configuration not stated),12%
7,CCC(Sc1nncn1C)C(=O)Nc1nnc(-c2ccc(Cl)cc2)s1 (configuration not stated),15.7%
8,Cc1ccc(Cn2ccc(NC(=O)C3C4CCC(C4)C3C(=O)O)n2)cc1 (configuration not stated),-2.65%
9,CCn1c(SCC(=O)c2ccc(Cl)s2)nnc1-c1cccs1,7.99%
10,Cc1ccc(Nc2cc(=O)n(C3CCCCC3)c(=O)[nH]2)cc1C,5.68%
11,CCCN(c1ccc(C(C)C)cc1)S(=O)(=O)c1c(C)[nH]c(=O)[nH]c1=O,-19%
12,CN(C)CCOC(=O)C(c1ccccc1)C1(O)CCCC1 (configuration not stated),2.14%
13,CCOC(=O)c1cc2occc2n1CC(=O)N1CCN(C(=O)c2ccco2)CC1,9.63%
14,COc1ccc(OC)c2[nH]c(=O)c(CCNC(=O)C(C)(C)C)cc12,-10.9%
15,COCC(C)N=CC1=C(O)CC(C)(C)CC1=O (configuration not stated),3.32%
16,CCOc1ccc(NC(=O)N(CCC(C)C)C(C)c2ccco2)cc1 (configuration not stated),29.7%
17,O=C(/C=N/O)Nc1ccccc1,1.18%
18,CCOC(=O)N1CCC(NC(=O)c2cnn3ccccc23)CC1,2.9%
19,Cc1cccc(NC(=O)CSc2nnc(NC(=O)CN3CCOCC3)s2)c1,0.94%
20,O=C(O)c1ccc(COCC(F)(F)F)cc1,7.12%
21,CCCNC(=O)C1CC(=O)N(c2ccc(OCC(=O)Nc3cccc(C)c3C)cc2)C1 (configuration not stated),4.39%

row,Structure (SMILES),inhibition
1,O=C(Nc1cccc2cccnc12)c1cccc(N2C(=O)CCC2=O)c1,8.88%
2,O=C(CNC(=O)c1ccc(Cl)cc1Cl)NCC(=O)Nc1ccccc1N1CCOCC1,6.48%
3,COCc1cc(C)nc(Nc2cc(C)ccc2C)c1C#N,1.73%
4,COc1cccc(NC(=O)CN(C)S(=O)(=O)c2ccc(C)cc2)c1,23% (active)
5,COC(=O)C1=C(C)Nc2ncnn2C1c1ccco1 (configuration not stated),15.1%
6,CC(=O)NCC(=O)N(C)C(C(=O)Nc1ccc2c(c1)OCCO2)c1ccccc1 (configuration not stated),16.7%
7,COc1ccc(NC(=O)CN(C)S(=O)(=O)c2ccccc2)cc1OC,19.2%
8,COc1ccc2c3c(c(=O)oc2c1OCC(=O)C(C)(C)C)CCCC3,12.2%
9,Cn1nnc(NC(=O)CSc2ncn[nH]2)n1,4.66%
10,CC(=O)Cc1nsc(NC(=O)c2csc3c2CCCC3)n1,-19%
11,CC(=O)NC(C(=O)NCC(N)=O)C(C)C (configuration not stated) (Ac-[ξV]-Gly-NH2),1.26%
12,COc1ccc(N2C(=O)C3CCCN3C2c2cc(OC)c(OC)cc2OC)cc1 (configuration not stated),-16.1%
13,COc1ccc(S(=O)(=O)N2CCCC(C(=O)Nc3ccc(NC(=O)c4ccccn4)cc3)C2)cc1 (configuration not stated),9.91%
14,Cc1nn(-c2ccccc2)c(CC(C)(C)C(=O)O)c1C(=O)O,-11.5%
15,COc1cccc(Nc2nnc(SCC(=O)N3CC(C)OC(C)C3)s2)c1 (configuration not stated),-0.74%
16,COc1ccc(Cn2cccc(NC(=O)Nc3ccc(C#N)cc3)c2=O)cc1,10.3%
17,COc1cccc(-c2nnc(N(C)C(=O)c3ccno3)s2)c1,7.52%
18,COc1ccc(C2C3=C(CC(C)(C)CC3=O)Oc3ncn4nc(-c5cccnc5)nc4c32)cc1OC (configuration not stated),10.1%
19,O=C1CC(Cc2ccccc2)C(=O)N1c1ccc(Cl)cn1 (configuration not stated),-17.9%
20,c1ccc(CCC2=NCCn3cccc32)cc1,6.93%
21,Cc1ccc2cccc(O)c2[n+]1[O-],6.81%
